ADAM10 inh: inhibits human ADAM10; O14672; inhibition, % at 7 µM; hit rate 0.62% among 370,000; AID 720582; recombinant ADAM10, EDANS/DABCYL FRET peptide cleavage, 3 h;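 active = inhibition above a per-campaign cutoff equal to the mean of compounds falling between control-based bounds plus 3 SD, cut at about 20% in these data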
PLCb3 inh: PLC-beta3 (human) inhibition, primary screen; hit rate 0.18% among 370,000; Purified PLC-beta3, fluorogenic substrate, fluorescence; inhibition, % at 12.2 µM; in the data active = inhibition above about 11%
ADAM17 inh: ADAM17 inhibition, QFRET primary screen | P78536 | recombinant ADAM17, EDANS/DABCYL FRET peptide cleavage | AID 720648 | hit rate 0.83% among 370,000 | inhibition, % at 6.95 µM;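 active = inhibition above the mean of compounds lying between control limits plus 3 SD, set per campaign, cut at about 8.5% in these data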
KLK7 zymogen act: proKLK7 (human) activation, primary screen; P49862; purified proKLK7, EDANS-DABCYL substrate fluorescence; 100% is mature enzyme control, 0% vehicle; activation, % at 7 µM; hit rate 0.9% among 370,000; AID 652039;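 active = activation above the mean of all tested compounds plus 3 SD, computed per campaign excluding outliers beyond control limits, cut at about 13% in these data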
PLC-gamma1 inh: inhibitors of human phospholipase C gamma1; inhibition, % at 12.2 µM; hit rate 0.84% among 370,000; purified PLC-gamma1, fluorogenic substrate, fluorescence; AID 720700; P19174; in the data active = inhibition above about 9.5%
ADAM10 confirm: human ADAM10 inhibition, confirmation. inhibition, % at 6.95 µM. ADAM10 QFRET peptide cleavage, EDANS fluorescence. hit rate 1% among 2,100. shares compounds with ADAM10 inh;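 active = inhibition above about 20% chosen separately for each screening run, limit read from the data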
ADAM17 counter: inhibits human ADAM17 in ADAM10 exosite counter-screen. shares compounds with ADAM10 inh. ADAM17 QFRET peptide cleavage, EDANS fluorescence. inhibition, % at 6.95 µM. hit rate 0.5% among 2,100;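 active = mean triplicate inhibition above the solvent-only control wells' mean plus 3 SD, cut at about 12% in these data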
Each line names hits and unclear results; the compound was inactive in the other large screens (follow-up assays come after a bar, where shown). Most compounds without a hit are left out; they make up all but 2.9% or so of the library.

C[C@H]1CN([C@@H](C)CO)S(=O)(=O)c2ccc(Br)cc2O[C@H]1CN(C)C(=O)c1ccccc1F	none
C=CCC[C@@H](Cc1ccc(F)cc1)C(=O)OC[C@@H](Cc1c[nH]c2ccccc12)NC(=O)[C@@H](CC=C)CC(=O)N[C@@H](CO)Cc1ccccc1	none
COc1ccc2[nH]c3c(c2c1)CCN[C@]31C(=O)N(Cc2cn(Cc3ccccc3)nn2)c2ccc(F)cc21	none
O=C(NCc1cccs1)O[C@H]1CC[C@@]23CCCN2C(=O)CCC[C@H]3C1	none (no result: KLK7 zymogen act)
Cc1cccc(NC(=O)c2ccc3c(c2)CCN3S(C)(=O)=O)c1	none
O=C(NCC1CCCO1)c1ccc(Oc2ccc([N+](=O)[O-])cc2)cc1 (stereo not given)	none
CCCCC(=O)NC(=S)Nc1ccc(S(=O)(=O)N2CCCC2)cc1	ADAM10 inh 72 | ADAM10 confirm inactive | ADAM17 counter inactive
COc1ccc(S[C@]2(C(=O)N3CCN(c4ncccn4)CC3)CC(=O)N[C@@H]2c2ccc(OC)cc2)cc1	none
CC(=O)Nc1ccc(-c2ccnc3c2CC(C)(C(=O)Nc2ccc(Cl)c(C(F)(F)F)c2)O3)cc1 (stereo not given)	ADAM10 inh 20 | ADAM10 confirm inactive | ADAM17 counter inactive
O=C(C1=C[C@H](c2csc3ccccc23)C[C@H](OCc2ccc(CO)cc2)O1)N1CCOCC1	ADAM10 inh 89.0 | ADAM10 confirm inactive | ADAM17 counter inactive
COc1cc(OC)c(N(C)S(=O)(=O)c2cccc(C(=O)OCC(=O)c3c[nH]c4ccccc34)c2)cc1Cl	ADAM10 inh 32 | ADAM10 confirm inactive | ADAM17 counter inactive
C[C@H]1[C@H](N)CC[C@@]23CCCN2C(=O)CCC[C@@H]13	none (no result: KLK7 zymogen act)
O=C(Nc1ccccc1Oc1ccccc1)c1cccc([N+](=O)[O-])c1	none
COc1ccc(NC(=O)c2ccc(-c3ccccc3)cc2)cc1NS(=O)(=O)c1ccc(F)cc1	ADAM10 inh 24.2 | ADAM10 confirm 30.8 | ADAM17 counter inactive
O=C(O)Cn1nnnc1SCC(=O)Nc1ccc(OC(F)(F)F)cc1	ADAM10 inh 82 | ADAM10 confirm inactive | ADAM17 counter inactive
CC1(C(=O)NS(=O)(=O)C2CC2)CCCN(C(=O)c2ccc3c(c2)OCO3)C1 (stereo not given)	none
COC(=O)[C@]12C[C@H](CC(=O)NCCc3ccccc3OC)C(=O)N(Cc3cccc4ccccc34)C1=C[C@H](C1CCCC1)O[C@@H]2C	ADAM10 inh 25 | ADAM10 confirm inactive | ADAM17 counter inactive
Cc1cc(C)cc(Cn2c3ccc(NC(=O)NCc4ccccc4)cc3c(=O)n2C)c1	none
OC(c1ccc(Cl)c(Cl)c1)c1ncc(-c2ccccc2C(F)(F)F)[nH]1 (stereo not given)	ADAM10 inh 22, ADAM17 inh 10 | ADAM10 confirm inactive | ADAM17 counter inactive
Cn1cc(-c2cccc3nncn23)cn1	none
O=C(CSc1nc2ccc(NC(=O)c3ccccc3C(=O)O)cc2s1)Nc1c(Cl)cccc1Cl	ADAM10 inh 20.4 | ADAM10 confirm inactive | ADAM17 counter inactive
O=C(Nc1nc2c(Br)cccc2s1)c1ccc2c(c1)OCCO2	none (no result: KLK7 zymogen act)
COc1cc(C)c(C(=O)Oc2cc(C)c(C(=O)O)c(O)c2)c(O)c1	none
Cc1ccc(SCCC(=O)OCC(=O)Nc2ccc(C(N)=O)cc2)cc1	ADAM10 inh 95 | ADAM10 confirm inactive | ADAM17 counter inactive
COC(=O)c1ccc(S(=O)(=O)N2CCC(NC(=O)Cc3ccccc3)CC2)cc1	none
Cc1csc(N=Cc2ccc([N+](=O)[O-])o2)n1	none
CCC/C=N/Nc1nc2ccccc2s1	ADAM10 inh 25 | ADAM10 confirm inactive | ADAM17 counter inactive
CC(C)CC(COCc1ccc(C(F)(F)F)cc1)N1CCN(C(=O)c2ccc(C(F)(F)F)cc2)CCC1=O (stereo not given)	ADAM10 inh 26.7 | ADAM10 confirm inactive | ADAM17 counter inactive
OC(c1cccc(F)c1)c1ncc(-c2ccc(Oc3ccccc3)cc2)[nH]1 (stereo not given)	ADAM10 inh 23 | ADAM10 confirm inactive | ADAM17 counter inactive
COCCNC(=S)N1CCN(c2nc(-c3cccc(OC)c3)cs2)CC1	ADAM10 inh 21 | ADAM10 confirm inactive | ADAM17 counter inactive
C(=C\c1ccccc1)/C=N/Nc1nc2ccccc2s1	ADAM10 inh 26 | ADAM10 confirm 23 | ADAM17 counter inactive

Screens from PubChem.
